The text below walks through data of PubChem BioAssay AID2284388 (EPA ToxCast).

Inconclusive results are not listed. Calls of active or inactive are those of the source. The calls were made as follows: active = hit-call score of the fitted dose curve at least 0.9, where 1 is the maximum; inconclusive = response in the unintended direction; inactive = score below 0.9.

In this assay the target is human Retinoid X Receptor beta (RXRb) Agonism, RXRB (gene 6257) (UniProt P28702). As to the kind of experiment: ERF_TW_NR_COA_hRXRB: Eurofins (ERF) Nuclear Receptor (NR) Functional Coactivator Assay for human Retinoid X Receptor beta (RXRb) Agonism. As for the experimental part: ERF_TW_NR_COA_hRXRB is a biochemical, single-readout assay that uses extracted gene-proteins in a cell-free assay. Measurements were taken 0.5 hours after chemical dosing in a 96-well plate. See RXRbeta Human Retinoid X NHR Functional Agonist Coactivator Assay, Panlabs.ERF_TW_NR_COA_hRXRB is an assay component calculated from the ERF_TW_NR_COA_hRXRB assay. It is designed to measure FRET using a type of binding reporter as detected by fluorescence intensity of fluorobexarotene with fluorimetry technology.Data from the assay component ERF_TW_NR_COA_hRXRB was analyzed at the assay endpoint, ERF_TW_NR_COA_hRXRB, in the positive analysis fitting direction relative to DMSO as the negative control and baseline of activity. Using a type of binding reporter, gain-of-signal activity can be used to understand changes in binding as they relate to gene RXRB. To generalize the intended target to other relatable targets, this assay endpoint is annotated to the nuclear receptor intended target family, where the subfamily is non-steroidal.
human Retinoid X Receptor beta (RXRb) Agonism, RXRB (gene 6257), sequence (P28702 whole entry, looked up): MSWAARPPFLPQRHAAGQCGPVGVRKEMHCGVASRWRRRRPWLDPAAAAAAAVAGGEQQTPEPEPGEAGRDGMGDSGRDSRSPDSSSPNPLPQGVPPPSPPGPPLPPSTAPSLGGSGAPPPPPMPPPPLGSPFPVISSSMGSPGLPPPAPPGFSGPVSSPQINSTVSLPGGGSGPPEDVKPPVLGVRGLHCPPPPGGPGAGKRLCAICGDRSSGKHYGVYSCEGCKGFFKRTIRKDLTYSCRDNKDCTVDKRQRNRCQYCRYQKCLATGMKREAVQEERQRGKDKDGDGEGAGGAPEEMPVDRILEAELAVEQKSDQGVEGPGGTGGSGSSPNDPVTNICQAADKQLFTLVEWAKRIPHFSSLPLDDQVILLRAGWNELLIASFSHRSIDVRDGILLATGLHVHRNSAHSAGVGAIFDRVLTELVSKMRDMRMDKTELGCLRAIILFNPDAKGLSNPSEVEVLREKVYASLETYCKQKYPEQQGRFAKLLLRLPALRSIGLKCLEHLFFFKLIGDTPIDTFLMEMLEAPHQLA
Test compound and/or vehicle is incubated with the 2 nM retinoid X receptor beta (RXRbeta)-LBD and coactivator peptide for 30 minutes at RT. Determination of the amount of complex formed is read spectrofluorimetrically (excitation: 337 nm, emission: 520/490 nm). Test compound-induced increase fluorescence by 50 percent or more (>/=50%) relative to the 10 uM fluorobexarotene response indicates possible RXRbeta receptor agonist activity.
For `CN(c1nccc(=O)[nH]1)C1CCN(c2nc3ccccc3n2Cc2ccc(F)cc2)CC1`, the call was inactive.

On to `O=C(O)C(F)(F)C(F)(F)C(F)(F)C(F)(F)C(F)(F)C(F)(F)C(F)(F)C(F)(F)Cl`, for which the result was inactive.

As to `O=S(=O)(O)C(F)(F)C(F)(F)C(F)(F)C(F)(F)C(F)(F)C(F)(F)C(F)(F)C(F)(F)F`, the call was inactive.

For `CC1(C)CCC(C)(C)c2cc(C(=O)Nc3ccc(C(=O)O)cc3)ccc21`, the result was inactive.

Consider `O=C(O)C(F)(F)OC(F)(F)C(F)(F)OC(F)(F)C(F)(F)OC(F)(F)C(F)(F)C(F)(F)C(F)(F)F`, for which the call was inactive.

Consider `CCCc1c(OCCCOc2ccc(OCC(=O)O)cc2)ccc(C(C)=O)c1O`, for which the compound was called inactive.

For the compound `CC(=O)c1cc(C(C)(C)C)cc2c1CCC2(C)C`, the AC50 (commonly the concentration giving half of the maximal activity seen) is 14.5 µM (active).

For `OCCCC(F)(F)C(F)(F)C(F)(F)C(F)(F)C(F)(F)C(F)(F)C(F)(F)F`, the call was inactive.

For the compound `ClC1=C(Cl)[C@]2(Cl)[C@@H]3[C@H]4C[C@H]([C@@H]5O[C@H]45)[C@@H]3[C@@]1(Cl)C2(Cl)Cl`, the result was inactive.

For the compound `O=C(O)C(F)(F)C(F)(F)C(F)(F)OC(F)(C(F)(F)F)C(F)(F)F`, the compound was called inactive.

`C/C(=C\c1ccc(C(=O)O)cc1)c1ccc2c(c1)C(C)(C)CCC2(C)C`: the compound was called inactive.

Regarding `Cc1ccc2cc3c(ccc4ccccc43)c3c2c1CC3`, the compound was classed as inactive.

On to `ClC1=C(Cl)[C@]2(Cl)[C@@H]3[C@@H]4C[C@@H]([C@H]5O[C@@H]45)[C@@H]3[C@@]1(Cl)C2(Cl)Cl`, for which the outcome was inactive.
